Laboratory results: PubChem BioAssay AID1159580 (chemical genetic matrix, 2015)
The whole screen tested about 5,500 compounds, of which about 2,000 (36%) were called active. About 18% were inconclusive and are not listed. Rule as the data show it: active = normalized growth mostly below about 0.91 (no sharp cut-off); inconclusive = no clear call, values can overlap the other calls; inactive = mostly above about 0.92. The list shows a part of the results.

Assay: chemical genetic growth profiling, strain panel (AID 1159580);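 also: tested at 20 µM; growth read once vehicle control cultures reached saturation at 30 °C; 1 = growth at the plate median or of vehicle wells; lower values mean less growth of the strain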
Details: S. cerevisiae deletion strains, growth OD

Measured: normalized growth

COc1ccc2nc3ccccc3c(N)c2c1
inactive: locus YPR111W, strain DBF20, active compounds read low 1
active: locus YAR019C, strain CDC15, active compounds read low 0.6 | locus YBL105C, strain PKC1, active compounds read low 0.592 | locus YBR135W, strain CKS1, active compounds read low 0.722 | locus YBR136W, strain MEC1, active compounds read low 0.657 | locus YBR160W, strain CDC28, active compounds read low 0.661 | locus YDL017W, strain CDC7, active compounds read low 0.636 | locus YDL028C, strain MPS1, active compounds read low 0.679 | locus YDL108W, strain KIN28, active compounds read low 0.737 | locus YDL214C, strain PRR2, active compounds read low 0.203 | locus YDR052C, strain DBF4, active compounds read low 0.701 | locus YDR054C, strain cdc34, active compounds read low 0.625 | locus YDR477W, strain SNF1, active compounds read low 0.198 | locus YER123W, strain YCK3, active compounds read low 0.195 | locus YER133W, strain GLC7, active compounds read low 0.215 | locus YFL029C, strain CAK1, active compounds read low 0.579 | locus YFR003C, strain YPI1, active compounds read low 0.652 | locus YFR019W, strain FAB1, active compounds read low 0.208 | locus YGR040W, strain KSS1, active compounds read low 0.21 | locus YGR052W, strain FMP48, active compounds read low 0.235 | locus YGR092W, strain DBF2, active compounds read low 0.227 | locus YHR030C, strain SLT2, active compounds read low 0.188 | locus YHR079C, strain IRE1, active compounds read low 0.206 | locus YHR082C, strain KSP1, active compounds read low 0.27 | locus YHR205W, strain SCH9, active compounds read low 0.151 | locus YIL147C, strain SLN1, active compounds read low 0.63 | locus YJL095W, strain BCK1, active compounds read low 0.227 | locus YJL157C, strain FAR1, active compounds read low 0.176 | locus YJR016C, strain ILV3, active compounds read low 0.699 | locus YJR066W, strain TOR1 (second series), active compounds read low 0.246 | locus YJR066W, strain TOR1, active compounds read low 0.233 | locus YKL048C, strain ELM1, active compounds read low 0.264 | locus YKL067W, strain YNK1, active compounds read low 0.19 | locus YKL101W, strain HSL1, active compounds read low 0.193 | locus YKL193C, strain SDS22, active compounds read low 0.659 | locus YKL203C, strain TOR2, active compounds read low 0.204 | locus YLR113W, strain HOG1, active compounds read low 0.257 | locus YLR133W, strain CKI1, active compounds read low 0.199 | locus YLR403W, strain SFP1, active compounds read low 0.11 | locus YML070W, strain DAK1, active compounds read low 0.207 | locus YMR001C, strain CDC5, active compounds read low 0.667 | locus YMR205C, strain PFK2 (second series), active compounds read low 0.258 | locus YMR277W, strain FCP1, active compounds read low 0.648 | locus YNL006W, strain LST8, active compounds read low 0.611 | locus YNL020C, strain ARK1, active compounds read low 0.196 | locus YNL161W, strain CBK1, active compounds read low 0.525 | locus YNL183C, strain NPR1, active compounds read low 0.283 | locus YNL207W, strain RIO2, active compounds read low 0.645 | locus YNL222W, strain SSU72, active compounds read low 0.638 | locus YNL307C, strain MCK1 (second series), active compounds read low 0.202 | locus YOL078W, strain AVO1, active compounds read low 0.689 | locus YOL136C, strain PFK27, active compounds read low 0.205 | locus YOR061W, strain CKA2, active compounds read low 0.186 | locus YOR119C, strain RIO1, active compounds read low 0.221 | locus YOR231W, strain MKK1, active compounds read low 0.225 | locus YOR329C, strain SCD5, active compounds read low 0.607 | locus YPL031C, strain PHO85, active compounds read low 0.214 | locus YPL153C, strain RAD53, active compounds read low 0.216 | locus YPL204W, strain HRR25, active compounds read low 0.198 | locus YPL209C, strain IPL1, active compounds read low 0.624 | locus YPL256C, strain CLN2, active compounds read low 0.252 | locus YPR025C, strain CCL1, active compounds read low 0.637 | locus YPR106W, strain ISR1, active compounds read low 0.679 | strain NNK1, active compounds read low 0.537 | strain TSCII, active compounds read low 0.58
